# In PubChem BioAssay:
# Activity calls are given as the source filed them. Unless noted, the rule behind the calls is not given here.
# Experiments:
# [1] = tested on: Wnt5a (protein binding on small-molecule microarray); test: small molecules binding Wnt5a protein – biophysical, small-molecule microarray, 635/667 nm fluorescence, primary screen (AID 1142); settings: 635 nm fluorescence, higher = more signal;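 note: fluorescence read at 667 nm with signal to noise per printed feature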
# [2] = ATP-based viability of Huh7 replicon cells – cell-based, CellTiter-Glo luminescence, basal, 48 h, cytotoxicity control for HCV replication inhibitor project, primary screen (AID 1143); settings: higher = more signal, called active from +8 up or from −8 down;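 note: Huh7 hepatoma cells carrying a hepatitis C replication reporter with no stimulus; test concentration not given here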
# [3] = Pseudomonas biofilm growth suppression – PAO1 strain, BacTiter-Glo luminescence, LB-PBS, primary screen (AID 1144); settings: P. aeruginosa PAO1 biofilm, 12 h, higher = more signal
# [4] = basal CRE-LacZ reporter activity in PC12 – cell-based, unstimulated, primary screen (AID 1145); settings: no forskolin, luminescence, 4.5 h, higher = more signal, called active from +8 up or from −8 down
# [5] = forskolin-driven CRE-LacZ activity in PC12 – cell-based, CRE-LacZ reporter, forskolin-stimulated, primary screen (AID 1146); settings: luminescence, 4.5 h, higher = more signal, called active from +8 up or from −8 down;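 note: PC12 cells with 6xCRE LacZ reporter stimulated by forskolin 10 µM; beta-galactosidase reporter signal reflecting CREB driven transcription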
# [6] = molecular target: Streptavidin (Streptomyces avidinii) (UniProt P22629); test: compounds binding control protein streptavidin – biophysical, small-molecule microarray, 635/667 nm fluorescence, artefact control for SMM compound annotation, primary screen (AID 1147); settings: higher = more signal;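 note: signal reflects streptavidin binding to arrayed compounds as a control protein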
# [7] = probe aInhba binding on compound microarray – biochemical, small-molecule microarray, 635/667 nm fluorescence, primary screen (AID 1148); settings: higher = more signal;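 note: score merges 667nm spot fluorescence with signal-to-noise for antibody binding to printed compounds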
# Torsin-1A (Homo sapiens) [8] = molecular target: Torsin-1A (Homo sapiens) (UniProt O14656); test: TOR1A wild-type binding on microarray – cell lysate, small-molecule microarray, lysate, 635/667 nm, primary screen (AID 1149); settings: COS7 hTOR1A-WT lysate, 635 nm fluorescence, higher = more signal
# Torsin-1A (Homo sapiens) [9] = molecular target: Torsin-1A (Homo sapiens) (UniProt O14656); test: torsin A mutant lysate binding on microarrays – cell lysate, small-molecule microarray, COS7 lysate, 635/667 nm fluorescence, primary screen (AID 1150); settings: COS7 hTOR1A mutant lysate, 635 nm fluorescence, higher = more signal;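 note: score pools 667 nm emission and signal to noise measuring lysate protein binding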
# [10] = tested on: Sonic hedgehog protein (Shh); test: Sonic hedgehog microarray binding compounds – biochemical, small-molecule microarray, 635/667 nm fluorescence, primary screen (AID 1151); settings: 635 nm fluorescence, higher = more signal;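 note: Shh protein binding to compounds spotted on small-molecule microarray slides; score combines spot fluorescence intensity with signal-to-noise across triplicate slides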
# [11] = optical density shifts of acrAB sulA E. coli – strain DRC41, OD650, 48 h, E. coli filamentation inducer project, primary screen (AID 1152); settings: higher = more signal, called active from +8 up or from −8 down;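 note: E. coli MC1000 strain DRC41 lacking acrAB efflux pump and sulA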
# [12] = probe aLefty1 binding on compound microarray – biochemical, small-molecule microarray, 635/667 nm fluorescence, primary screen (AID 1153); settings: higher = more signal;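 note: score merges spot fluorescence with signal-to-noise ratio from the scanned slide images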
# [13] = plasmodial surface anion channel blockers, osmotic lysis – cell-based, P. falciparum Indochina, OD700, 1 h, primary screen (AID 1154); settings: P. falciparum Indochina infected RBC osmotic lysis, higher = more signal, called active from +8 up or from −8 down
# [14] = plasmodial surface anion channel blockers, osmotic lysis – cell-based, P. falciparum Indochina, OD700, 2 h, primary screen (AID 1155);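 note: lysis reports solute entry through the parasite surface anion channel PSAC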; settings: P. falciparum Indochina infected erythrocytes, higher = more signal, called active from +8 up or from −8 down
# [15] = changes in parasitized red cell lysis, either direction – P. falciparum Indochina, OD700, 3 h, PSAC antagonist project, primary screen (AID 1156); settings: P. falciparum-infected erythrocytes, osmotic lysis, higher = more signal, called active from +8 up or from −8 down
# [16] = plasmodial surface anion channel blockers, osmotic lysis – cell-based, P. falciparum Indochina, OD700, 18 h, primary screen (AID 1157); settings: P. falciparum Indochina infected erythrocytes, osmotic lysis OD700, 18 h; higher = more signal, called active from +8 up or from −8 down
# [17] = S6 kinase pathway phospho-S6 level changes – cell-based, A549, cytoblot, luminescence, serum-stimulated, primary screen (AID 1158); settings: 5 h, higher = more signal;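 note: serum-stimulated A549 lung adenocarcinoma cells; signal is phosphorylated S6 detected by cytoblot immunostaining with HRP secondary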
# [18] = molecular target: NADPH oxidase 2 (Homo sapiens) (UniProt P04839); test: compounds shifting NOX2 Amplex Red fluorescence – cell-based, HEK293-NOX2, PMA-stimulated, NOX inhibitor project, primary screen (AID 1159); settings: 45 min, higher = more signal, called active from +8 up or from −8 down; note: test concentration not given here
# [19] = molecular target: NADPH oxidase 4 (Homo sapiens) (UniProt Q9NPH5); test: compounds shifting NOX4 Amplex Red fluorescence – cell-based, HEK293-NOX4, tetracycline-induced, NOX inhibitor project, primary screen (AID 1160); settings: HEK293-NOX4, Amplex Red H2O2 fluorescence, 45 min; higher = more signal, called active from +8 up or from −8 down
# [20] = molecular target: NADPH oxidase 5 (Homo sapiens) (UniProt Q96PH1); test: compounds shifting NOX5 Amplex Red fluorescence – cell-based, HEK293-NOX5, NOX inhibitor project, primary screen (AID 1161); settings: HEK293-NOX5, ionomycin, 45 min, higher = more signal
# Chain of NADPH oxidase 5 (Homo sapiens) (Q96PH1 whole entry, looked up): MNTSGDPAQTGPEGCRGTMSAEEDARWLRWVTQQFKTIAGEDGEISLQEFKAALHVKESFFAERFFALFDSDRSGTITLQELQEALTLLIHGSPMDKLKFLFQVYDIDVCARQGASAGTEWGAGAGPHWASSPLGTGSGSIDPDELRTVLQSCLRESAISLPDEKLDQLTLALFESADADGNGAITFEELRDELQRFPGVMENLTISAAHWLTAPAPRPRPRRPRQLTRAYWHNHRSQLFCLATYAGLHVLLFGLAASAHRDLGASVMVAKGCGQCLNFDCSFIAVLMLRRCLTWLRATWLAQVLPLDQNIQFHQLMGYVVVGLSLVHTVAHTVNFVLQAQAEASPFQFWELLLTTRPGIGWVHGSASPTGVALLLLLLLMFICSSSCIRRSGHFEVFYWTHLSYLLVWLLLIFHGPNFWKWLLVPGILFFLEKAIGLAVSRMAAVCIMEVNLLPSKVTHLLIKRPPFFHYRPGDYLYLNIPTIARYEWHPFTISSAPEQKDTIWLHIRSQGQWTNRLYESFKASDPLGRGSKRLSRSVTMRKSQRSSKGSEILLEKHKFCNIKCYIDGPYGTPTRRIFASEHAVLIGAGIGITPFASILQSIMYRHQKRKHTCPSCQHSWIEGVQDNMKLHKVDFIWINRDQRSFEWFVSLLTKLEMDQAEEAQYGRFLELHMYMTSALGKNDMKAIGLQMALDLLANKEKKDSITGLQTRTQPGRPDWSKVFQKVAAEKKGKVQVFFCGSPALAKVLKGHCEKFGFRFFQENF
# Chain of NADPH oxidase 4 (Homo sapiens) (Q9NPH5 whole entry, looked up): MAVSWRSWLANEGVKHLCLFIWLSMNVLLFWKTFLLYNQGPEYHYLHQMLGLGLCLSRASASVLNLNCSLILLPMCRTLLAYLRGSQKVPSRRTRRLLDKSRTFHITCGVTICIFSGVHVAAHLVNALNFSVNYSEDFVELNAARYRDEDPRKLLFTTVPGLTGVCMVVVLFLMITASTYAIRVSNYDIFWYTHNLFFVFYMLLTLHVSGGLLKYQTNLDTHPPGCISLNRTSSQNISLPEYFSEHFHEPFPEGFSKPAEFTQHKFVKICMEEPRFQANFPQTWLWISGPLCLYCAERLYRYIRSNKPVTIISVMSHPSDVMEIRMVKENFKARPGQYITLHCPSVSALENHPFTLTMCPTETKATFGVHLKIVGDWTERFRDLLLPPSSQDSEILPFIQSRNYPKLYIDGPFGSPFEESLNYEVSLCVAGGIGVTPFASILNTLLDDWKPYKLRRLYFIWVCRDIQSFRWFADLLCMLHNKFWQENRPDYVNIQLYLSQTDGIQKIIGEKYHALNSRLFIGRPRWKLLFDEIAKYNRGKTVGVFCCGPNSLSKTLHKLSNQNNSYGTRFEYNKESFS
# Chain of Torsin-1A (Homo sapiens) (O14656 whole entry, looked up): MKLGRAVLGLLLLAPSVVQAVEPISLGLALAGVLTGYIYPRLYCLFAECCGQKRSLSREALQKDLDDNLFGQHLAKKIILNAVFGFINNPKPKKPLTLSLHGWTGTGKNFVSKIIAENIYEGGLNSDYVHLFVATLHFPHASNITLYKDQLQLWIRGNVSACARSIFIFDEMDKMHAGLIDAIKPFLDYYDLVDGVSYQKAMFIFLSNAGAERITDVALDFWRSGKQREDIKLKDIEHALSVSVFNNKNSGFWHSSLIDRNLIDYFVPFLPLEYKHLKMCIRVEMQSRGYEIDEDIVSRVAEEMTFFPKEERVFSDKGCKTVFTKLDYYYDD
# Chain of NADPH oxidase 2 (Homo sapiens) (P04839 whole entry, looked up): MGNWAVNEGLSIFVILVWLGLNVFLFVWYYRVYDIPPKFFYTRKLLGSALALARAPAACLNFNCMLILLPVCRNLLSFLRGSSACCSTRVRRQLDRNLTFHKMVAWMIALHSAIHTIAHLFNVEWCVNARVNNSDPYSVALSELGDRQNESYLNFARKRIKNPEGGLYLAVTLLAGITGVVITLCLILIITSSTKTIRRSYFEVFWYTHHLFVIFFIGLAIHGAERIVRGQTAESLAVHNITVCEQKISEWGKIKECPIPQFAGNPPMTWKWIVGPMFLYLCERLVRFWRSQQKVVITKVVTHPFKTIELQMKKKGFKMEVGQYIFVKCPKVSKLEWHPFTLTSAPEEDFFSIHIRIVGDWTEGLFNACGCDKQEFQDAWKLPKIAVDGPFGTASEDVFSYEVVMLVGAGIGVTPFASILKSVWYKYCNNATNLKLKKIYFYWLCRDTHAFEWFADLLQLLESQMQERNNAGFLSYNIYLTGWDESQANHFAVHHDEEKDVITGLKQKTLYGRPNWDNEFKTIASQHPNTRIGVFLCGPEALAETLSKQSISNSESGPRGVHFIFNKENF
# Chain of Streptavidin (Streptomyces avidinii) (P22629 whole entry, looked up): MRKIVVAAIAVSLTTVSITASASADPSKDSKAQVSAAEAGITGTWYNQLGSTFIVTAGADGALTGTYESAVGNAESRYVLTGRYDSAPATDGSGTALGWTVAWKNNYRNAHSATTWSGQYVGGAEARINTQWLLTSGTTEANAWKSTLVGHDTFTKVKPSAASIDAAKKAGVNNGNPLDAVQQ
Compound,composite z-score [1],z-score [2],z-score [3],z-score [4],z-score [5],composite z-score [6],composite z-score [7],composite z-score (Torsin-1A (Homo sapiens) [8]),composite z-score (Torsin-1A (Homo sapiens) [9]),composite z-score [10],z-score [11],composite z-score [12],z-score [13],z-score [14],z-score [15],z-score [16],z-score [17],z-score [18],z-score [19],z-score [20]
[N-]=[N+]=NCc1ccccc1C[C@@]1(C(N)=O)N=C(c2ccc(OCCCO)cc2)O[C@@H]1c1ccccc1CN=[N+]=[N-],0.592,-2.14 (inactive),0.0387 (inactive),0.0451 (inactive),0.161 (inactive),1.13,-0.0418,0.549,0.335,-0.302,0.315 (inactive),0.315,26.2 (active),10.1 (active),1.31 (inactive),1.38 (inactive),-0.107,0.415 (inactive),0.14 (inactive),-1.66
CN1C2C=C(CCCO)C(C3C(=O)N(C(N)=O)C(=O)C32)C1c1cccs1 (stereo not given),2.03,0.148 (inactive),0.628 (inactive),-1.09 (inactive),-0.23 (inactive),0.0783,-0.0963,0.21,0.429,0.279,-0.214 (inactive),-0.101,1.12 (inactive),0.273 (inactive),0.13 (inactive),0.431 (inactive),-0.633,0.824 (inactive),-0.845 (inactive),0.259
C=C(/C(=C/C[C@@H](OC(=O)c1ccncc1)c1ccc(OCCO)cc1)c1cc(C(=O)OC)ccc1OC)C(C)C,0.308,-1.79 (inactive),-0.745 (inactive),2.06 (inactive),0.96 (inactive),0.747,-0.271,0.0376,0.266,1.7,0.927 (inactive),-0.0984,17.9 (active),2.79 (inactive),2.56 (inactive),1.02 (inactive),0.596,-2.45 (inactive),-1.24 (inactive),-1.86
COCC(=C=CC[C@H](O)c1ccc(OCCO)cc1)C[C@H](O)COCc1ccccc1,0.122,-1.66 (inactive),-0.54 (inactive),0.611 (inactive),-0.724 (inactive),0.249,-0.0736,0.908,0.719,1.55,1.19 (inactive),0.179,16.5 (active),1.61 (inactive),0.103 (inactive),-0.749 (inactive),0.974,-1.6 (inactive),-0.65 (inactive),-2.52
COC(=O)[C@]1(CCS(=O)(=O)c2ccccc2)N=C(c2ccc(OCCCO)cc2)O[C@@H]1c1ccccc1CN=[N+]=[N-],0.419,-4.23 (inactive),-0.32 (inactive),1.73 (inactive),-1.37 (inactive),0.379,0.0655,1.33,0.69,0.738,-2.11 (inactive),0.15,30.4 (active),28 (active),1.82 (inactive),5.19 (inactive),-0.505,-5.83 (inactive),-1.31 (inactive),-3.08
COc1cc(OC)c(C(O)C2C=CC3C(=O)N(c4ccccc4)C(=O)C3N2Nc2ccc(C#N)cc2)cc1Br (stereo not given),0.507,0.411 (inactive),-0.245 (inactive),2.17 (inactive),-0.475 (inactive),1.9,0.451,0.367,0.99,-0.186,-0.652 (inactive),0.843,25 (active),11.4 (active),1.39 (inactive),1.76 (inactive),-0.962,-1.41 (inactive),-5.35 (inactive),-2.08
COc1ccc([Si](C)(C)[C@H]2[C@H](CCn3cc(CCO)nn3)O[C@@]3(C(=O)N(Cc4ccc(N5C(=O)c6cccc7cccc5c67)cc4)c4ccccc43)[C@@H]2C)cc1,0.426,-7.91 (inactive),-0.152 (inactive),1.12 (inactive),-0.213 (inactive),0.798,-0.0933,0.316,0.238,2.08,1.91 (inactive),0.108,4.64 (inactive),0.882 (inactive),0.134 (inactive),-0.627 (inactive),1.64,-0.985 (inactive),1.82 (inactive),1.44
COCCCNC(=O)[C@]1(CCC(=O)OC(C)(C)C)N=C(c2ccc(OCCCO)cc2)O[C@@H]1c1ccccc1,0.163,0.11 (inactive),1.2 (inactive),0.699 (inactive),-0.625 (inactive),0.172,0.346,1.11,2.06,-1.52,0.134 (inactive),-0.166,14.7 (active),1.61 (inactive),0.58 (inactive),0.57 (inactive),-0.507,-0.00397 (inactive),0.689 (inactive),-0.139
CCOC(=O)C1=CC[C@@H](c2cc(Cl)ccc2Cl)N(S(=O)(=O)c2ccc(C)cc2)[C@H]1c1ccc(OC)cc1,1.11,-4.08 (inactive),0.42 (inactive),0.472 (inactive),-0.555 (inactive),0.0102,0.482,0.234,0.42,0.172,-0.718 (inactive),0.369,2.98 (inactive),1.92 (inactive),0.926 (inactive),0.826 (inactive),-0.371,0.28 (inactive),-0.51 (inactive),0.465
